Compounds with a hit are over-represented: about 3.3% of the library has one in this group of screens.
USP1-UAF1 inh – Inhibitors of USP1/UAF1: Primary Screen. Ubiquitin carboxyl-terminal hydrolase 1 (Homo sapiens), O94782. recombinant USP1/UAF1, Ub-Rhodamine cleavage fluorescence. Potency, µM (titrated, usually from 57.1 µM), usual class: inhibitors. hit rate 0.23% among 390,000; note: nearly all actives have a fitted effect of over 60% in size
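Step one: compound is pinned into 1nM USP1/UAF1 in HEPES pH 7.8 buffer with TCEP. Step two: 15 min room-temperature incubation. Step three: Ub-Rho (150nM final) starts cleavage, tracked by fluorescence over six one-minute reads.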
PLK1 PBD inh – qHTS for Inhibitors of PLK1-PDB (polo-like kinase 1 - polo-box domain): Primary Screen | Plk1 PBD binding of FITC phosphopeptide, fluorescence polarization | Serine/threonine-protein kinase PLK1 (Homo sapiens), P53350 | Potency, µM, most hits filed as inhibitors | hit rate 2.8% among 360,000; note: series mostly up to about 57 µM; nearly all actives have a fitted effect of over 65% in size
Target sequence (P53350 whole entry, looked up, the tested form may be a part): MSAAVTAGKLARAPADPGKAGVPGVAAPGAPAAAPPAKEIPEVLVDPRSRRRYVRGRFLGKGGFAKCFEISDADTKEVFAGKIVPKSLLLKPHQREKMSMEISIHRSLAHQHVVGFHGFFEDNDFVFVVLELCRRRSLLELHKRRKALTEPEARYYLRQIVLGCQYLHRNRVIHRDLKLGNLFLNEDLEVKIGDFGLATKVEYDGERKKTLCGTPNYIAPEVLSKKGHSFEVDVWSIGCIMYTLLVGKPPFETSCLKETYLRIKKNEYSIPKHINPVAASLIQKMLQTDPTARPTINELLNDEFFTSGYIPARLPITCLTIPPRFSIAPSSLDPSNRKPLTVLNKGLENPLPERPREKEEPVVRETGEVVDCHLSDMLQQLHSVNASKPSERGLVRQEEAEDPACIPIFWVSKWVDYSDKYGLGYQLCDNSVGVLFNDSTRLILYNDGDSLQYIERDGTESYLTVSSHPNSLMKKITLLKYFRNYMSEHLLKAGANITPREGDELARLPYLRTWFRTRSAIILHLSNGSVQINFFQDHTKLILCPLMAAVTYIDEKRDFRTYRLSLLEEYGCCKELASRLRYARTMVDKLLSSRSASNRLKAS
PI5P4Ka inh – qHTS for Inhibitors of phosphatidylinositol 5-phosphate 4-kinase (PI5P4K) | hit rate 1.2% among 330,000 | Phosphatidylinositol 5-phosphate 4-kinase type-2 alpha (Homo sapiens), P48426 | AID 652105, 2013 | max response, % | PI5P4Kalpha enzyme, ADP-Glo luminescence, 60 min; active compounds read low; active = max response of -50% or lower; inconclusive = between -30% and -50%; inactive = -30% or higher; note: value at the top dose of about 77 µM
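Luminescence from ADP-Glo served as readout of PI5P4Kalpha activity in a qHTS format. Reaction: enzyme, substrate, compound, ATP at 5 microM final, 60 min at RT.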
WRN helicase inh – qHTS for Inhibitors of WRN Helicase; WRN helicase unwinding, fluorescent forked duplex, kinetic; Potency, µM (series often up to 114 µM), actives largely listed as inhibitors; hit rate 0.46% among 360,000; note: nearly all actives have a fitted effect of over 55% in size
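Kinetic fluorescence helicase assay: unwinding of a quenched forked DNA duplex (100 nM final) with 2 mM ATP final raises red fluorescence (525/598 nm). Compounds sat 15 min at room temperature with 20 nM WRN beforehand.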
USP2a inh – qHTS Assay for Inhibitors of Ubiquitin-specific Protease USP2a Using CHOP2 as the Reporter. Ubiquitin carboxyl-terminal hydrolase 2 (Homo sapiens), O75604. USP2 core, Ub-CHOP2 coupled fluorogenic reporter, 485/531. Potency, µM (series often up to 38.3 µM), usual class: inhibitors. hit rate 0.01% among 330,000. AID 463254, 2010
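Cell-free coupled assay: 10nM USP2 core preincubated 30min RT with compound in Tris-HCl pH 8.0/CaCl2/CHAPS buffer, then 25nM Ub-CHOP2 and 25nM reporter substrate; fluorescence (Ex 485/Em 531) read after 60min RT, normalized to NEM inhibition, concentration-response curves fitted.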
Hits are given with their value; 0 = inactive; ? = inconclusive; - = not tested or not shown; [ ] = remark or other dose. Unless noted, calls come from the whole dose curve; as a rule, active = well fitted curve in the direction sought with a large enough effect; inconclusive = small, poorly fitted or top-dose-only effect, or another doubt; inactive = no such curve, though single readings can be large; an effect the other way counts as inactive or inconclusive.

SMILES	USP1-UAF1 inh	PLK1 PBD inh	PI5P4Ka inh	WRN helicase inh	USP2a inh
Cc1ccc(S(=O)(=O)c2nc(Nc3ccccc3)sc2Cl)cc1	0	29.9µM	0	0	0
CCN(C(=O)CN1C(=O)COc2ccc(S(=O)(=O)N3CCCCCC3)cc21)c1cccc(C)c1	0	23.8µM	0	0	0
O=S(=O)(Nn1cnnc1)c1ccccc1Cl	0	26.7µM	0	0	0
COC(=O)c1ccc(Oc2cc(C)nc(Cl)n2)cc1	0	0	0	0	0
Cc1ccnc(N=O)c1	0	11µM	?	0	0
COc1ccccc1NS(=O)(=O)c1cc(NC(=O)CNC(=O)c2ccc(C)s2)ccc1Cl	0	0	0	56.2µM	0
O=C(CSc1nc(=O)n(Cc2ccccn2)c2c1CCC2)Nc1ccccc1	0	-	-	-	-
O=[N+]([O-])c1ccc2c(c1)N([O-])C1(CCCCC1)[N+]2=O	?	12µM	-51	?	0
CCS(=O)(=O)N1CCC(C(=O)Oc2ccc(Cl)cc2)CC1	0	27µM	0	0	0
S=C(Nc1ccc(Br)cc1Cl)Nn1cnnc1	0	9.5µM	0	0	0
CCN(C(=O)CSc1nc2cc(S(=O)(=O)N(CC)CC)ccc2o1)C1CCS(=O)(=O)C1 (centres undefined)	0	21.2µM	0	0	0
COc1ccc(C)cc1NS(=O)(=O)c1ccc2c3c(cccc13)C(=O)N2	0	-	-	-	-
NC(=O)c1nsc(C(=O)N(CC(=O)NC2CCCCC2)c2ccc(Cl)cc2)c1N	0	0	0	0	0
CN(C)CC1CC/C(=C\c2ccc(O)cc2)C1=O (centres undefined)	0	6.7µM	0	11.2µM	-
Cc1cc(S(=O)(=O)C(CNC(=O)COc2ccc(Cl)cc2)c2cccs2)ccc1F (centres undefined)	0	-	-	-	-
COc1cccc(CNS(=O)(=O)c2c(C)[nH]c(C)c2C(=O)N2CCCCC2)c1	0	30µM	0	0	0
CCc1ccc(C(=O)c2cn(CC(=O)Nc3ccc4c(c3)OCCO4)c3ccc(C)cc3c2=O)cc1	0	-	-	-	-
O=C(CN1C(=O)S/C(=C\c2cccs2)C1=O)Nc1ccc(O)cc1C(=O)O	0	24µM	?	0	0
Cc1cc(C(=S)N2CCOCC2)c(C)n1-c1ccc(Cl)cc1	0	?	0	0	0
CCN(CC)S(=O)(=O)c1ccc(O)c(NC(=O)c2ccc(N3CCOCC3)c([N+](=O)[O-])c2)c1	0	21.2µM	0	0	0
O=C(N/N=C/c1ccc[nH]1)c1cccnc1	0	3µM	?	0	0
NC(=O)c1cc(N2C(=O)C=CC2=O)ccc1Cl	0	21.2µM	-	0	0
